Screening data: PubChem BioAssay, National Center for Advancing Translational Sciences (NCATS)
Epigenetic derep: derepresses silenced GFP reporter in murine cells; hit rate 0.2% among 280,000; Potency, µM (doses to about 53.9 µM), hits mostly activators; AID 1865; murine LDR cells, GFP reporter derepression, 30 h; further: nearly all actives have a fitted effect of over 60% in size
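Murine LDR cells carrying a silenced, genomically integrated CMV-driven GFP reporter were exposed to compound for 30 hours at 37 C. After PBS washes, GFP-positive cells (20–120 um objects) were counted by laser-scanning microplate cytometry.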
HTT ATP protect: Huntington cell model cytoprotection by ATP luminescence; PC12 HTT-Q103 induced, cytoprotection, ATP luminescence, 40 h; Potency, µM (doses to about 56.4 µM), actives largely listed as activators; hit rate 0.14% among 230,000; AID 1471; further: nearly all actives have a fitted effect of over 45% in size
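PC12 cells with ecdysone-inducible HTT exon 1 Q103-GFP, induced with 100 nM tebufenozide and co-treated with library compounds in a dose series (1536-well, 1500 cells/well). Cytoprotection read as ATP content by ATPlite luminescence.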
NPSR antag: blocks cAMP signaling of the human neuropeptide S receptor; AID 1461; Potency, µM (doses to about 38.3 µM), usual class: inhibitors; Q6W5P4; hit rate 1% among 220,000; CHO-NPSR cells, cAMP TR-FRET, antagonist mode; further: nearly all actives have a fitted effect of over 50% in size
Target sequence (Q6W5P4 whole entry, looked up): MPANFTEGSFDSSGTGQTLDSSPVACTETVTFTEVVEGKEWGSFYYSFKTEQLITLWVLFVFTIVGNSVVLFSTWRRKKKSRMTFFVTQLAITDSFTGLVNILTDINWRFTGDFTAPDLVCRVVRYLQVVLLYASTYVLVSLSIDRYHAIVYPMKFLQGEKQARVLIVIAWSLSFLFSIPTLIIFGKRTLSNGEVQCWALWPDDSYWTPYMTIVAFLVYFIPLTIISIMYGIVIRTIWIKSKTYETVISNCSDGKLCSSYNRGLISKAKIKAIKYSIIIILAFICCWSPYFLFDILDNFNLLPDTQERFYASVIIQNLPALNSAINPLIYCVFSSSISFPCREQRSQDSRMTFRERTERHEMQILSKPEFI
HttQ103 aggreg: mutant huntingtin aggregation inhibition | PC12 HttQ103-GFP aggregates, Acumen cytometry, 40 h | Potency, µM (titrated, usually from 46.1 µM), hits mostly inhibitors | hit rate 1.1% among 220,000 | AID 1688; further: nearly all actives have a fitted effect of over 60% in size
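Using laser scanning cytometry, GFP-positive aggregates were counted after lysis of PC12 cells induced with 100 nM tebufenozide to express HTT exon 1 Q103–GFP. Compounds were tested in titration.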
LMNA splice mod: LMNA splicing modulation. HeLa LMNA splicing GFP/RFP minigene ratio, 48 h. AID 1487. hit rate 0.01% among 200,000. Potency, µM (top dose mostly 46.1 µM), actives largely listed as inhibitors; active means well fitted inhibition curve with a large enough effect in the signal ratio, with a control signal flat, not every such curve was filed as active; inconclusive means small, poorly fitted or top-dose-only effect, or effect the other way, or a change in a side signal; the % refers to the signal ratio
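Read-out is the ratio of GFP to DsRed2 object intensity, acquired by 488 nm laser-scanning cytometry on HeLa lamin A-EGFP minigene reporter cells. Compound incubation 48 hrs at 37 °C in Opti-MEM with 2% FBS; DMSO 0.5% final.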
Large screens that a line does not name were inactive. Rows were chosen to be rich in hits. Some 1.5% of all compounds tested hit in one or more screens of this group. Unless noted, the call rests on the fitted dose curve; in most records, active means well fitted curve in the direction sought with a large enough effect; inconclusive means small, poorly fitted or top-dose-only effect, or another doubt; inactive means no such curve, though single readings can be large; an effect the other way counts as inactive or inconclusive.

CCCN1C(=O)/C(=C/c2ccncc2)SC1=S	none
CCCCCc1ccc(OCCCC[n+]2ccc(C)cc2)c(CCCCC)c1	NPSR antag inconclusive, HttQ103 aggreg inconclusive (no result: LMNA splice mod)
COc1ccc(CCN2C(=O)C3C4C=CC(C5CC45)C3C2=O)cc1OC (configuration not stated)	none (no result: LMNA splice mod)
C[C@@]12CCC(=O)C=C1CC[C@H]1[C@@H]2[C@@H](O)C[C@]2(C)[C@@H]1CC[C@@]2(O)C(=O)CO	none (no result: Epigenetic derep, NPSR antag, HttQ103 aggreg, LMNA splice mod)
CSc1ccc(/C=C/c2nc3ccccc3n2S(=O)(=O)c2ccc(Br)cc2)cc1	none (no result: HTT ATP protect, NPSR antag, HttQ103 aggreg, LMNA splice mod)
N#C[C@@H](Cc1ccc(O)c(O)c1)C(=O)N1CCc2ccccc21	none (no result: Epigenetic derep, NPSR antag, HttQ103 aggreg, LMNA splice mod)
CCC(=O)NC(c1ccc(OC)c(OC)c1)c1cc(Cl)c2cccnc2c1O (configuration not stated)	HttQ103 aggreg inconclusive (no result: LMNA splice mod)
COc1ccc(C(=O)N/N=C/c2c(CO)cnc(C)c2O)cc1	HttQ103 aggreg 32µM, LMNA splice mod inconclusive
CCOC(=O)c1c(NC(=O)CSc2nc3cc(Cl)ccc3c(=O)n2Cc2ccco2)sc(C(=O)N(C)C)c1C	NPSR antag inconclusive, HttQ103 aggreg 7.1µM
O=S(=O)(Nc1nc2c(s1)CCCC2)c1ccc2ccccc2c1	HttQ103 aggreg 11.2µM, LMNA splice mod inconclusive
O=C(c1ccccc1)c1c2c(cc3sc4ccccc4[n+]13)-c1cccc3cccc-2c13	Epigenetic derep 11.2µM, NPSR antag 10µM, HttQ103 aggreg 7.94µM, LMNA splice mod inconclusive (no result: HTT ATP protect)
CCOC(=O)c1c(C)oc2ccc(N(C(=O)Oc3ccccc3)S(=O)(=O)c3ccc(CC)cc3)cc12	none (no result: HTT ATP protect, NPSR antag, HttQ103 aggreg, LMNA splice mod)
O=C(Cn1cc(C(=O)C(F)(F)F)c2ccccc21)N1CCCCCC1	none (no result: HTT ATP protect, NPSR antag, HttQ103 aggreg, LMNA splice mod)
CN(c1ccccc1)c1ccc(/C=C/[N+](=O)[O-])cc1	NPSR antag inconclusive, LMNA splice mod inconclusive
N#Cc1c(-c2ccco2)nc(SCc2ccc(F)cc2)[nH]c1=O	NPSR antag 7.9µM
CC(C)CCNC(=S)Nc1ccc([N+](=O)[O-])cc1	HttQ103 aggreg 20µM, LMNA splice mod inconclusive
COc1ccc(C(NC(C)=O)c2ccc3cccnc3c2O)c(OC)c1 (configuration not stated)	Epigenetic derep inconclusive, HttQ103 aggreg 4µM, LMNA splice mod inconclusive
CCOc1ccccc1N(C)C(=O)c1cc(S(=O)(=O)NCc2ccc(C)cc2)ccc1F	LMNA splice mod inconclusive (no result: HTT ATP protect, NPSR antag, HttQ103 aggreg)
COc1cc(-c2nc(S(=O)(=O)c3ccc(C)cc3)c(N(C)C)o2)cc(OC)c1OC	HTT ATP protect 0.89µM (no result: HttQ103 aggreg)
CCc1cc2ccc(OC)cc2nc1SCC(=O)Nc1cc(C)on1	NPSR antag 10µM
CCOc1ccc(CNC(=O)CCS(=O)(=O)c2cc3c(cc2Cl)NC(=O)CO3)cc1OC	none (no result: HTT ATP protect, NPSR antag, HttQ103 aggreg)
CCCn1c2ccccc2c2cnn(CC(=O)N(CCCOC)Cc3ccco3)c(=O)c21	LMNA splice mod inconclusive (no result: HTT ATP protect, NPSR antag, HttQ103 aggreg)
Cc1ccc2nc3cc([N+](=O)[O-])cc([N+](=O)[O-])c3cc2c1	NPSR antag 7.9µM, HttQ103 aggreg inconclusive (no result: HTT ATP protect, LMNA splice mod)
CCC(C)n1c(NC(=O)c2ccccc2)c(C#N)c2nc3ccccc3nc21 (configuration not stated)	Epigenetic derep 20µM, HttQ103 aggreg inconclusive, LMNA splice mod inconclusive
c1ccc2c(c1)[nH]c1c(N3CCC4(CC3)OCCO4)ncnc12	HttQ103 aggreg 13µM, LMNA splice mod inconclusive
Nc1[nH]n2c(=O)cc(-c3ccccc3)nc2c1N=Nc1ccccc1	HttQ103 aggreg 3.16µM
CC(=C/c1ccccc1)/C=N/n1c(-c2ccncc2)n[nH]c1=S	HttQ103 aggreg 2µM
Cc1ccc(C(=O)N/C(=C\c2ccc(-c3ccc(Br)cc3)o2)C(=O)NCCCN(C)C)cc1	HttQ103 aggreg inconclusive (no result: LMNA splice mod)
Cc1cccc(N2C(=O)CC(Sc3nc(C)cc(C)n3)C2=O)c1 (configuration not stated)	none
Oc1ccc(N=Nc2n[nH]c(-c3ccc(Cl)cc3)n2)cc1	HttQ103 aggreg 18µM, LMNA splice mod inconclusive
O=C(O)c1ccc(Cl)c(S(=O)(=O)Nc2ccccc2F)c1	none (no result: HTT ATP protect, NPSR antag, HttQ103 aggreg, LMNA splice mod)
CC(C)C(=O)NC(c1ccco1)c1ccc2cccnc2c1O (configuration not stated)	Epigenetic derep 3.5µM, HttQ103 aggreg 4µM, LMNA splice mod inconclusive
CC(C)(C)c1ccc(C(=O)NC2(C(F)(F)F)C(=O)Nc3c2c(=O)[nH]c(=O)n3-c2ccccc2)cc1 (configuration not stated)	none (no result: HTT ATP protect, NPSR antag, HttQ103 aggreg, LMNA splice mod)
CCOC(=O)c1c(NS(=O)(=O)c2cccc(OC)c2)sc2c1CCC2	HTT ATP protect 14µM, NPSR antag inconclusive
COc1ccc(N2CCN(Cc3nc4c(c(=O)[nH]c(=O)n4C)n3Cc3ccccc3)CC2)cc1	none (no result: HTT ATP protect, NPSR antag, HttQ103 aggreg, LMNA splice mod)
